Reference: the supplement of paper PMC12645437, “Orthogonal IMiD-Degron Pairs Induce Selective Protein Degradation in Cells” (ACS Chemical Biology, 2025)
Over roughly 8,300 sequences, “log2 fold change of degron read counts, EGFP-low vs EGFP+ sorted cells (limma voom), compound-induced degradation” has its median near -1.1; the highest 2% begin near 3.2. Only a selection was taken, and the highest values are over-represented in it overall.

T1: CRBN, Q96SW2
T1 chain: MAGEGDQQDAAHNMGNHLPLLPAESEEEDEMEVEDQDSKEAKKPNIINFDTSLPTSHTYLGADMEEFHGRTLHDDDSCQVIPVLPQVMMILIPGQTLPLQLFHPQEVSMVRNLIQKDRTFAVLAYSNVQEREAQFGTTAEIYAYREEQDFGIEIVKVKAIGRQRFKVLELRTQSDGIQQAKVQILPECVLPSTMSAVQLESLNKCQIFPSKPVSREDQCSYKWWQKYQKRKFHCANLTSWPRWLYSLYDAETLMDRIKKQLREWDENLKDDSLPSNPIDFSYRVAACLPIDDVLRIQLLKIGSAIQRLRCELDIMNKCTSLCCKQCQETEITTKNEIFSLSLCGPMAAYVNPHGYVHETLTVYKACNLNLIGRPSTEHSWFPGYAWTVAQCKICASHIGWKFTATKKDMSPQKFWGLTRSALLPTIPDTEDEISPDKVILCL


Target: T1, CRBN, Q96SW2
Assay: log2 fold change of degron read counts, EGFP-low vs EGFP+ sorted cells (limma voom), compound-induced degradation; higher = more compound-induced degradation of the degron-EGFP fusion; degrons are variants of IKZF1/3 zinc finger 2; compound dose not given here
Details: Jurkat, 18 h
[1] = compound: compound 19 (5-tert-butyl-thalidomide)
[2] = compound: compound 22 (5-morpholino-thalidomide)
[3] = compound: compound 33 (diphenyl IMiD analogue)
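Also: pooled lentiviral library of zinc finger degron-EGFP fusions in mCherry-positive Jurkat cells, FACS-sorted after compound exposure, with degron abundance counted by next-generation sequencing.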

| Sequence | log2 fold change of degron read counts [1] | log2 fold change of degron read counts [2] | log2 fold change of degron read counts [3] | log2 fold change of degron read counts (compound: thalidomide) |
| --- | --- | --- | --- | --- |
| FECPICGHSFTQKGNLLRHIKL [46F_47E_49P_50I_52G_53H_54S_55F_67L_, Q9UKT9] | -2.78 | -2.96 | -1.75 | -1.65 |
| FYCEQCGATFTQKGNLLRHIKL [46F_47Y_49E_50Q_52G_53A_54T_55F_67L_, Q9UKT9] | 0.368 | 2.41 | 0.941 | -1.4 |
| FSCEICGAYFTQKGNLLRHIKL [46F_47S_49E_50I_52G_53A_54Y_55F_67L_, Q9UKT9] | 2.46 | 1.44 | 1.69 | 0.848 |
| FWCPVCGACFTQKGNLLRHIKL [46F_47W_49P_50V_52G_53A_54C_55F_67L_, Q9UKT9] | 3.4 | 3.44 | 2.56 | 1.36 |
| FLCPVCGACFTQKGNLLRHIKL [46F_47L_49P_50V_52G_53A_54C_55F_67L_, Q9UKT9] | 0.241 | -0.146 | 1.72 | 1.62 |
| FKCPQCGACFTQKGNLLRHIKL [46F_47K_49P_50Q_52G_53A_54C_55F_67L_, Q9UKT9] | -2.36 | -3 | -3.29 | -2.34 |
| FHCPVCGACFTQKGNLLRHIKL [46F_47H_49P_50V_52G_53A_54C_55F_67L_, Q9UKT9] | 2.42 | 2.44 | 2.11 | 0.528 |
| FYCNVCGACFTQKGNLLRHIKL [46F_47Y_49N_50V_52G_53A_54C_55F_67L_, Q9UKT9] | 1.86 | 2.44 | 1.12 | -0.449 |
| FVCPQCGACFTQKGNLLRHIKL [46F_47V_49P_50Q_52G_53A_54C_55F_67L_, Q9UKT9] | -1.94 | -0.402 | 0.593 | 0.301 |
| FQCPVCGACFTQKGNLLRHIKL [46F_47Q_49P_50V_52G_53A_54C_55F_67L_, Q9UKT9] | 0.553 | 2.77 | 2.39 | 3.46 |
| FYCPVCGACFTQKGNLLRHIKL [46F_47Y_49P_50V_52G_53A_54C_55F_67L_, Q9UKT9] | 3.26 | 3.4 | 2.69 | 1.29 |
| FQCPQCGACFTQKGNLLRHIKL [46F_47Q_49P_50Q_52G_53A_54C_55F_67L_, Q9UKT9] | -1.4 | 0.844 | 0.805 | 3.26 |
| FKCPVCGACFTQKGNLLRHIKL [46F_47K_49P_50V_52G_53A_54C_55F_67L_, Q9UKT9] | -0.716 | -1.95 | -2.51 | -0.832 |
| FNCPVCGACFTQKGNLLRHIKL [46F_47N_49P_50V_52G_53A_54C_55F_67L_, Q9UKT9] | 1.6 | 0.504 | 1 | -0.0222 |
| LDCPICGFWCTQKGNLLRHIKL [46L_47D_49P_50I_52G_53F_54W_55C_67L_, Q9UKT9] | -0.559 | -0.625 | 0.68 | 1.33 |
| FACPVCGAVFTQKGNLLRHIKL [46F_47A_49P_50V_52G_53A_54V_55F_67L_, Q9UKT9] | 3.09 | 1.74 | 1.78 | 0.502 |
| FYCPQCGAMFTQKGNLLRHIKL [46F_47Y_49P_50Q_52G_53A_54M_55F_67L_, Q9UKT9] | 0.518 | 0.45 | 0.601 | -1.06 |
| FCCNVCGAWFTQKGNLLRHIKL [46F_47C_49N_50V_52G_53A_54W_55F_67L_, Q9UKT9] | -1.92 | -1.43 | -1.27 | -1.34 |
